Rows were chosen to be rich in hits. Some 7% of all compounds tested hit in one or more screens of this group.
DRD3 agonist = D3 dopamine receptor (human) agonism; D3R DiscoveRx beta-arrestin cells, luminescence, 90 min; AID 652048; hit rate 0.58% among 410,000; max activation, %; P35462; in the data active = max activation above about 30%; also: 0% is about no effect
Target sequence (P35462 whole entry, looked up): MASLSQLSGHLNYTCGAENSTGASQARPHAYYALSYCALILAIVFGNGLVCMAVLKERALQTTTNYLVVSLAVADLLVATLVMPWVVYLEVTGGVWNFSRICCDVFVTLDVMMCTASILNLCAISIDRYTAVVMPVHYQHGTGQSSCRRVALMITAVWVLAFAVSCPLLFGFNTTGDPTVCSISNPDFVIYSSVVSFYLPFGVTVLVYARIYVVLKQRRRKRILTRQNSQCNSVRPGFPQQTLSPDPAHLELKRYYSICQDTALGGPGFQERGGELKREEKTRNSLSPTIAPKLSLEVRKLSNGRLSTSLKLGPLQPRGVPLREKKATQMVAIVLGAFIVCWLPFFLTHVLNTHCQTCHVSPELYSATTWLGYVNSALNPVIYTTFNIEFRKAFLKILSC
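Agonist mode: compounds and dopamine controls were applied to plated cells for 90 min at 37 degrees C after an overnight attachment at 1500 cells/well. Luminescent read-out followed 30 - 60 minutes at room temperature with DiscoveRx detection reagent.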
S2 tox = cell viability loss in ATXN counter-screen. hit rate 0.49% among 400,000. Potency, µM (doses to about 56.7 µM), most hits filed as cytotoxic. S2 cells (HEK-293 line with an ATXN2-luciferase reporter) viability, CellTiter-Fluor protease fluorescence, 24 h. AID 651635; also: potency is read from the fitted curve at half-maximal effect; nearly all actives have a fitted effect of over 40% in size
IL1B secr inh = inhibitors of inflammasome signaling (IL-1 beta secretion); AID 743279; THP-1 LPS/ATP IL-1B secretion, AlphaLISA, 16 h; stronger effect = lower value; activity change, % at 57.5 µM; hit rate 4.7% among 360,000; in the data active = activity change below about -50%; inconclusive = mostly about -30% to -49%; also: % is scaled to controls: 0 for no effect and ±100 for the full control effect
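Secreted IL-1B measured by AlphaLISA bead assay after 16 h compound exposure of THP-1 cells; compounds (final up to 57.5 uM) added 1 h before LPS (250 ng/mL) and ATP (1.25 mM) stimulation; lower signal means less secretion.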
ATXN2 expr inh = inhibitors of ATXN2 expression | HEK-293 ATXN2-luciferase reporter, luminescence, 24 h | Potency, µM (top dose mostly 57 µM), for inactives: top-dose activity change, negative = inhibition, most hits filed as inhibitors | hit rate 0.72% among 360,000 | AID 1745845; also: potency is read from the fitted curve at half-maximal effect; % is scaled to controls: 0 for no effect and ±100 for the full control effect; nearly all actives have a fitted effect of over 55% in size
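ATXN2-luciferase reporter cells (luciferase flanked by upstream and downstream ATXN2 gene portions) were treated 24 h at 37 °C with compounds at up to 57 uM. SteadyGlo luminescence gave expression; GF-AFC fluorescence gave viability.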
D3 antag = blocks the human D3 dopamine receptor. max response, negative = inhibition, %. P35462. hit rate 2.5% among 360,000. D3R cells, DiscoveRx beta-arrestin luminescence, antagonist mode; stronger effect = lower value; in the data active = max response below about -50%; inconclusive = no clear call, values can overlap the other calls; also: % is scaled to controls: 0 for no effect and ±100 for the full control effect
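Cells expressing the human receptor were seeded at 1500 cells/well, incubated overnight at 37 degrees C in 5% CO2, then exposed to library compounds with dopamine controls for 90 minutes at 37 degrees C before luminescent detection.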
a7 integrin act = activators of alpha7 integrin expression for muscular dystrophy | alpha7betagal myoblasts, beta-gal FDG fluorescence, 48 h | Potency, µM (doses to about 38.3 µM), for the others: at the highest dose activation, actives largely listed as activators | hit rate 0.064% among 350,000 | AID 624291;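 also: potency is read from the fitted curve at half-maximal effect; 100% = response of the positive control SU9516; nearly all actives have a fitted effect of over 60% in size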
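Alpha7betagal+/- myoblasts (passage 13) were plated 16-24 hr, then exposed to compounds (1:260 dilution of DMSO stock) for 48 hours at 37C. After MPER lysis, β-galactosidase reporter activity was read as FDG fluorescence (ex 480/em 540) after 30 minutes.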
Starred values were filed as active, the others as inactive; i = inactive; ? = inconclusive; / = no result shown; ! = not active in a repeat; [ ] = dose if it differs, or a comment. Unless noted, calls follow the shape of the dose curve; as a rule, active = well fitted curve in the direction sought with a large enough effect; inconclusive = small, poorly fitted or top-dose-only effect, or another doubt; inactive = no such curve, though single readings can be large; an effect the other way counts as inactive or inconclusive.

SMILES	DRD3 agonist	S2 tox	IL1B secr inh	ATXN2 expr inh	D3 antag	a7 integrin act
CCOC(=O)C1CCN(S(=O)(=O)CCNC(=O)c2ccc3c(c2)OCO3)CC1	1	i	-1	-5%	13	-32%
CCCCN(C(=O)C1CCCC1)c1c(N)n(Cc2ccccc2)c(=O)[nH]c1=O	-5	i	-6	0%	-3	-3%
COc1cccc(-c2sc3ccc(OC)cc3c2C#CC(C)(C)O)c1	71*	i	-88*	-14%	-11	2%
CCN(CC)CCN=CC1=C(O)CNC1=O	0	i	-2	2%	-7	7%
NC(=O)NC(=O)COC(=O)/C=C/c1cccc(Br)c1	1	?	22	/	9	-7%
CN(/N=C/c1ccc([N+](=O)[O-])o1)c1ccccc1	-12	i	?	-19%[11.3 µM]	-28	15%
CCCCn1cc(S(=O)(=O)c2ccc(C)c(C)c2)c(=O)c2cc(F)c(N3CCCC(C)C3)cc21 (stereo not drawn)	0	/	/	/	/	/
CNC(=O)/C(=C\c1cccc(Oc2ccccc2)c1)NC(=O)c1ccccc1	6	?	?	41%	-6	11µM*
COc1ccc(/C=C2/SC(=S)N(CCCC(=O)Nc3ccc(O)cc3)C2=O)cc1	-6	?	-17	-7%	-14	-61%
Nc1nc2ccc(S(=O)(=O)N3CCCCC3)cc2s1	7	?	-106*	?	-12	3%
CC(=O)Nc1ccc(N2CCCC(C)C2)c([N+](=O)[O-])c1 (stereo not drawn)	-12	i	-19	35%	-55*	-9%
Nc1c(CC(=O)O)cccc1C(=O)c1ccccc1	42*!	?	/	/	/	/
COc1ccc(OCC(=O)N2CCN(C(=O)c3ccco3)CC2)cc1	-6	i	0	4%	-54*	2%
O=c1c2cccnc2[nH]c(=S)n1CCCN1CCN(c2ccc(F)cc2)CC1	0	i	21	26%	-65*	29%
O=C(COC(=O)C1CC(=O)N(C2CCCCC2)C1)c1ccc(F)cc1 (stereo not drawn)	-7	i	5	-4%	-58*	13%
Cc1cccc(NC(=O)c2cc([N+](=O)[O-])ccc2Cl)c1O	0	i	-50*	5%[11.3 µM]	-5	8%
CSCCC(NC(N)=O)C(=O)Nc1ccc(C)cc1 (stereo not drawn)	-8	i	26	-10%	1	13%
O=C(CSc1nnc(Cn2nnc3ccccc32)o1)N(Cc1ccc(Cl)cc1)c1ccccc1	-5	i	-52*	-34%	-9	-37%
CN(C)CCCN(C(=O)c1cc2cc([N+](=O)[O-])ccc2s1)c1nc2cc3c(cc2s1)OCCO3	2	20µM*	0	?	9	-54%
C[c-]1[c-](C)[c-](C)[c-](C)[c-]1C.[Fe].c1cc2nccc(N3CCCC3)[c-]2c1 (stereo not drawn)	12	i	0	2%	0	21%
COc1ccc(CN2[C@@H](CC(C)=O)c3ccc(/C=C/C(C)=O)cc3S2(=O)=O)cc1	-4	?	-102*	?	-2	-15%
CCC(C)C(=O)Nc1nc(C)c(-c2csc(Nc3cc(OC)ccc3OC)n2)s1 (stereo not drawn)	3	?	-16	-5%	31	-2%
O=C(COC(=O)COc1ccccc1)Nc1ccccc1OC(F)F	-2	i	7	-3%	1	29%
CC(=O)c1ccc(N2C(=O)N(Cc3ccccc3C#N)c3ccccc3S2(=O)=O)cc1	-9	i	/	-17%	/	/
CCC(C)[C@@H](NC(=O)OC(C)(C)C)c1nnc(S(=O)(=O)Cc2cccc(C)c2)o1 (stereo partly drawn)	-26	/	-116*	?	-54*	-68%
O=C(Cn1nc(-c2nn(CC(=O)c3ccccc3)c3[n+]2CCCCC3)[n+]2c1CCCCC2)c1ccccc1	-16	i	-9	-5%	0	0%
CC1CCN(CCOc2ccc(Cl)c(Cl)c2)CC1	1	i	-20	-8%	-51*	6%
CCCOc1cccc(C(=O)N(Cc2cc(OC)c(OC)c(OC)c2)C2CCS(=O)(=O)C2)c1 (stereo not drawn)	1	i	/	1%	/	/

Assay outcomes deposited in PubChem by National Center for Advancing Translational Sciences (NCATS).
